Assay [1] is described as follows: qHTS of pediatric cancer cell lines to identify multiple opportunities for drug repurposing: Primary screen for BT-12 cells (AID 1347101). Further: nearly all actives have a fitted effect of over 25% in size. Further: potency means the concentration at half of the fitted maximal effect. In short, it runs like this:
(§1)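 Cells (500-1,000/well) rested 5 h, then received compounds for 48 h; metabolically active cells were measured by CellTiter-Glo luminescence. Final concentrations spanned up to 46 µM (MIPE, 11-point) or 0.59 nM-46 µM (NPC, 8-point) in primary screens, 11-point in follow-ups.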

Assay [2] in a line: qHTS of pediatric cancer cell lines to identify multiple opportunities for drug repurposing: Primary screen for Rh18 cells (AID 1347102). Further: nearly all actives have a fitted effect of over 65% in size. Further: potency means the concentration at half of the fitted maximal effect. A digest of the protocol:
(§2)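 Cells (500-1,000/well) in growth media were settled 5 h at 37 degrees C, then given compounds for 48 h. Viability was read as CellTiter-Glo luminescence. Primary runs used MIPE at 11 points (0.78 nM-46 µM) and NPC at 8 points (0.59 nM-46 µM); follow-ups used 11 points.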

Assay [3] in a line: qHTS of pediatric cancer cell lines to identify multiple opportunities for drug repurposing: Primary screen for MG 63 (6-TG R) cells (AID 1347105). Further: nearly all actives have a fitted effect of over 50% in size. Further: potency means the concentration at half of the fitted maximal effect. A digest of the protocol:
(§3)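 ATP-based luminescence (CellTiter-Glo) quantifies viability after a 48-hour exposure. Compounds are dosed across 8 or 11 final concentrations; DMSO and 2.3 µM bortezomib serve as controls.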
For orientation: qHTS replaces the single test concentration by a dilution series.

A short description of assay [4]: qHTS of pediatric cancer cell lines to identify multiple opportunities for drug repurposing: Primary screen for Rh30 cells (AID 1347107). Further: nearly all actives have a fitted effect of over 75% in size. Further: potency means the concentration at half of the fitted maximal effect. In short, it runs like this: as §2
A short description of assay [5]: qHTS of pediatric cancer cell lines to identify multiple opportunities for drug repurposing: Primary screen for RD cells (AID 1347104). Further: nearly all actives have a fitted effect of over 55% in size. Further: potency means the concentration at half of the fitted maximal effect. In short, it runs like this:
as §3

Assay [6] in a line: qHTS of pediatric cancer cell lines to identify multiple opportunities for drug repurposing: Primary screen for control Hh wild type fibroblast cells (AID 1347106).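 Further: series mostly up to about 46 µM; a drop in luminescence marks cytotoxicity and a rise apparent proliferation; nearly all actives have a fitted effect of over 55% in size.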 A digest of the protocol: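 Viability after 48 h compound treatment at 37C, 500-1,000 cells/well, read as ATP luminescence with CellTiter-Glo. Primary screens used 11-point (MIPE, 0.78 nM-46 µM) or 8-point (NPC, 0.59 nM-46 µM) final concentrations; follow-up screens used 11-point dilutions.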

Assay [7] can be described thus: qHTS of pediatric cancer cell lines to identify multiple opportunities for drug repurposing: Primary screen for OHS-50 cells (AID 1347103). Further: nearly all actives have a fitted effect of over 40% in size. Further: potency means the concentration at half of the fitted maximal effect. In short, it runs like this:
as §1

Assay [8] can be described thus: qHTS of pediatric cancer cell lines to identify multiple opportunities for drug repurposing: Primary screen for Rh41 cells (AID 1347108). Further: nearly all actives have a fitted effect of over 70% in size. Further: potency means the concentration at half of the fitted maximal effect. In short, it runs like this: as §3

Structures are written as SMILES. Records with an inconclusive call do not appear. Active and inactive are the calls of the source. The call rests on the fitted dose curve; in most records, active means well fitted curve in the direction sought with a large enough effect; inconclusive means small, poorly fitted or top-dose-only effect, or another doubt; inactive means no such curve, though single readings can be large; an effect the other way counts as inactive or inconclusive.

21 molecules from PubChem BioAssay (NCATS) can be followed below.

Regarding `CCc1cccc(CC)c1NC(=O)N1Cc2[nH]nc(NC(=O)c3ccc(N4CCN(C)CC4)cc3)c2C1`, the Potency result in assay [1] and in assay [4] was “inactive” throughout. Besides, the Potency was 8.33 µM (active) in assay [2] and 14.8 µM (active) in assay [3].

For the molecule `N=C1SC(=Cc2ccc(-c3ccc4c(c3)C(=O)NC4=O)o2)C(=O)N1c1ccc(Br)cc1`, the Potency entry in assay [1], in assay [2], in assay [5], in assay [3], in assay [6] and in assay [4] was “inactive” throughout.

Consider `N#CC(c1ccnc(NCCc2cccnc2)n1)c1nc2ccccc2s1` (configuration not stated), for which the Potency is 21.7 µM (active) in assay [1], 19.3 µM (active) in assay [7], 23.5 µM (active) in assay [5] and 23.5 µM (active) in assay [8].

Turning to `Cc1cc(C(C)Nc2ccccc2)c2nc(N3CCOCC3)cc(=O)n2c1` (configuration not stated), the Potency result in assay [1] was “inactive”.

Consider `COc1ccc2cc1Oc1ccc(cc1)C[C@H]1c3cc(c(OC)cc3CCN1C)Oc1c(OC)c(OC)cc3c1[C@H](C2)N(C)CC3`, for which the Potency in assay [1] is 7.69 µM (active); in assay [7], 17.2 µM (active). For the same molecule, the Potency result in assay [2] and in assay [6] was “inactive” in each case.

`CCCCC[C@H](O)C=C[C@H]1[C@H](O)CC(=O)[C@H]1CC=CCCCC(=O)O`: the Potency entry in assay [2], in assay [7], in assay [5], in assay [3], in assay [6] and in assay [4] was “inactive” each time. For the same molecule, in assay [8], the Potency entry is “inactive”.

`O=C(O)CCC=CCC[C@@H]1[C@H](N2CCCCC2)[C@@H](O)C[C@@H]1OCc1ccc(-c2ccccc2)cc1`: the Potency result in assay [1], in assay [2], in assay [3] and in assay [6] was “inactive” in each case. The Potency in assay [8] is 18.7 µM (active).

Turning to `COc1cc(CNC(=O)CCCCC=CC(C)C)ccc1O`, the Potency result in assay [1], in assay [2], in assay [3], in assay [6], in assay [4] and in assay [8] was “inactive” each time.

Regarding `COc1ccc(-c2cc3nccn3c(Nc3ncccc3C(N)=O)n2)cc1OC`, the Potency entry in assay [2], in assay [3] and in assay [6] was “inactive” throughout. Also, the Potency in assay [7] is 1.93 µM (active); in assay [8], 2.35 µM (active).

For `CCCCCOC(=O)Nc1nc(=O)n([C@@H]2O[C@H](C)[C@@H](O)C2O)cc1F` (some centres not stated), the Potency result in assay [1], in assay [7], in assay [5], in assay [6] and in assay [4] was “inactive” in each case.

Take `O=c1[nH]c(=O)n([C@H]2C[C@@H](O)[C@@H](CO)O2)cc1C(F)(F)F`: the Potency in assay [1] was 10.9 µM (active); in assay [7] it was 17.2 µM (active). Also, the Potency result in assay [3], in assay [6], in assay [4] and in assay [8] was “inactive” each time.

Take `CN1CCC(COc2cnc(-c3cccc(Cn4nc(-c5cccc(C#N)c5)ccc4=O)c3)nc2)CC1`: the Potency result in assay [1], in assay [2] and in assay [4] was “inactive” each time. Besides, the values for the Potency in assay [5], in assay [3] and in assay [8] were 4.69 µM (active), 0.743 µM (active) and 3.72 µM (active), respectively.

For the molecule `CCCCCCCCCCCCCCCC(=O)O[C@H]1[C@@H](O)[C@@H](O)[C@@H]([C@H](NC(=O)[C@@H]2C[C@@H](CCC)CN2C)[C@H](C)Cl)O[C@@H]1SC`, the Potency result in assay [1], in assay [2], in assay [7], in assay [3], in assay [6] and in assay [4] was “inactive” in each case.

`O=C(O)C1=CC(O)C(O)[C@H](O)C1` (some centres not stated): the Potency entry in assay [2], in assay [7], in assay [3], in assay [6], in assay [4] and in assay [8] was “inactive” each time.

Take `CC[C@]1(O)C[C@H]2CN(CCC3=c4ccccc4=N[C]3[C@@](C(=O)OC)(c3cc4c(cc3OC)N(C)[C@H]3[C@@](O)(C(N)=O)[C@H](O)[C@]5(CC)C=CCN6CC[C@]43[C@@H]65)C2)C1`: the figures for the Potency in assay [1], in assay [7] and in assay [5] were 0.122 µM (active), 0.0685 µM (active) and 0.0332 µM (active), respectively. In addition, in assay [4], the Potency result is “inactive”.

On to `COC1CCC(C(=O)c2ccc3nc4c(cc3c2)CCCO4)CC1` (configuration not stated), for which the Potency in assay [1] is 1.93 µM (active); in assay [7], 12.2 µM (active); in assay [5] it was 26.4 µM (active). In addition, the Potency entry in assay [2] and in assay [6] was “inactive” in each case.

With `C[C@H](c1ccc(F)cc1CCCC(=O)O)N(c1cc(F)ccc1F)S(=O)(=O)c1ccc(Cl)cc1`, the Potency entry in assay [1] and in assay [6] was “inactive” each time. For the same molecule, in assay [4], the Potency was 14.8 µM (active).

As for `Cc1cc(OCCCS(C)(=O)=O)cc(C)c1-c1cccc(COc2ccc3c(c2)OC[C@H]3CC(=O)O)c1`, the Potency entry in assay [2] and in assay [3] was “inactive” in each case.

With `O=C(Nc1ccc(OC(F)(F)F)cc1)c1sccc1NCc1ccnc2ccccc12`, the Potency entry in assay [2], in assay [3] and in assay [6] was “inactive” each time.

Regarding `N#Cc1ccc(Oc2ccc3c(c2)COB3O)cc1`, the Potency result in assay [2], in assay [5], in assay [3], in assay [6], in assay [4] and in assay [8] was “inactive” each time.

On to `COc1c(C)c2c(c(O)c1CC=C(C)CCC(=O)OCCN1CCOCC1)C(=O)OC2`, for which the Potency result in assay [2], in assay [4] and in assay [8] was “inactive” throughout.
